Test results published in the supplement of paper PMC6555819.

Key:
Assay in all cases: PBM binding z-score (relative to random genomic background probes); higher = stronger binding; sequences stand for … in GC…GCGATTGACAGCGTAGAATGAAGG
[1] = tested on: RARb homodimer (NR concentration 270 nM)
Procedure, shortened: (§1)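 Antibodies against each partner of ligand-free nuclear receptor dimers (one per run) detected binding on custom Agilent 4×180K protein-binding microarrays after 1 h incubation. The double-stranded probes had 34-nt variable regions carrying direct-repeat seeds, single-nucleotide variants, half-site ablations and random human genomic background sequences. Binding z-scores, from regression-normalized fluorescence, use the random background probes as reference.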

[2] = tested on: RARg:RXRa (NR concentration 270 nM, RXRa partner concentration 90 nM)
Procedure, shortened: as §1

[3] = tested on: RARg homodimer (NR concentration 270 nM)
Procedure, shortened: as §1

[4] = tested on: RXRa DBDmut IVT, anti-RXR (DBD mutation: RXRa K156A/R161A, NR concentration 90 nM)
Procedure, shortened: as §1

[5] = tested on: RXRa homodimer (NR concentration 180 nM)
Procedure, shortened: as §1

[6] = tested on: THRa:RXRa (NR concentration 90 nM, RXRa partner concentration 90 nM)
Procedure, shortened: as §1

[7] = tested on: THRa homodimer (NR concentration 90 nM)
Procedure, shortened: as §1

[8] = tested on: VDR homodimer (NR concentration 270 nM)
Procedure, shortened: as §1

Sequence	PBM binding z-score [1]	PBM binding z-score [2]	PBM binding z-score [3]	PBM binding z-score [4]	PBM binding z-score [5]	PBM binding z-score [6]	PBM binding z-score [7]	PBM binding z-score [8]
TCTAGCAGGCCAGAGGGTGACTCAAGAGGTACGG	0.225	0.176	-0.109	-0.237	0.486	-0.0515	-0.795	-0.534
AGAATGAGGTTATACGTAGATCAGAGAAGAAAGT	0.491	1.83	1.42	1.87	2.05	2.25	0.546	0.887
ACTTACGGTTCAACGAGGTTATAGCACGCGTATA	1.54	2.25	1.14	3.49	3.22	3.06	0.878	5.32
CCTGCTGGGCCACGAAAGGTCATTGATTCAGTGA	4.56	4.89	4.55	0.711	5.39	3.87	0.572	2.37
TCGAGTAGGTTAGTCGGGGCACTCAGCCAACATA	0.461	0.0814	-0.0518	0.105	0.249	1.35	-0.252	0.195
CAAACTAGGTCACCAGAAGGTCAAAGTCCGCATG	5.5	8.08	7.22	2.32	6.38	4.35	2.59	3.71
TCATATAGGTAAATGCTAGCTGAAAGTCCGATCT	-0.406	0.14	0.178	1.68	0.565	-0.388	-0.402	0.142
AGAACGAGAGCACGCTGAGTTGATAGCAGAGTAG	-1.13	-0.185	0.0866	-0.192	-0.166	-0.571	-1.24	-0.355
ATCGAAAGGTCGAGAGGTGAGTATACAGAAAGGC	3	4.69	4.09	0.518	4.53	2.37	-0.0205	0.542
CGAGCTAGGTCAGAACAGGACAGTGAAGGATGAT	2.11	2.12	3.53	0.0691	1.07	3.47	-0.106	-0.325
AGAACCAGGGCAATGAGTTGATAGCACGGGTGGC	0.48	0.321	0.673	0.0529	0.352	0.225	-0.251	0.986
TAGAGTAGGTTACCAATGGGGCATTCAGCTTTCT	1.09	1.76	1.12	0.201	0.73	0.389	-0.222	-0.0971
AGTCCAAGTTCAGGACGAGGTAACGTAAAGCACG	1.71	2.68	2.35	3.51	1.3	3.44	1.65	2.91
ATTTCTAGGTAAAGATAGTTCAGTGAATGCAAAT	0.935	0.671	0.813	0.38	0.418	1.02	0.00694	0.94
CGTCCAAGGTCAGCAGGACAGTGAAAGCGACGTG	3.89	5.05	6.09	2.33	3.68	3.72	1.9	0.589
CCTACTGGGCCACAGGTCATTGATTCCAATGCTC	2.48	2.14	1.94	0.14	2.23	1.54	0.651	1.13
